Laboratory results as given in ChEMBL document CHEMBL1961873, “Compounds: GSK PKIS; Assays: Nanosyn kinase panel” (2012).

Experiments:
[1] = target: 5'-AMP-activated protein kinase catalytic subunit alpha-2 (Homo sapiens) (UniProt P54646); conditions: at 1 µM
[2] = target: T1, NUAK family SNF1-like kinase 1 (Homo sapiens) (UniProt O60285); conditions: at 0.1 µM
T1 sequence (whole entry): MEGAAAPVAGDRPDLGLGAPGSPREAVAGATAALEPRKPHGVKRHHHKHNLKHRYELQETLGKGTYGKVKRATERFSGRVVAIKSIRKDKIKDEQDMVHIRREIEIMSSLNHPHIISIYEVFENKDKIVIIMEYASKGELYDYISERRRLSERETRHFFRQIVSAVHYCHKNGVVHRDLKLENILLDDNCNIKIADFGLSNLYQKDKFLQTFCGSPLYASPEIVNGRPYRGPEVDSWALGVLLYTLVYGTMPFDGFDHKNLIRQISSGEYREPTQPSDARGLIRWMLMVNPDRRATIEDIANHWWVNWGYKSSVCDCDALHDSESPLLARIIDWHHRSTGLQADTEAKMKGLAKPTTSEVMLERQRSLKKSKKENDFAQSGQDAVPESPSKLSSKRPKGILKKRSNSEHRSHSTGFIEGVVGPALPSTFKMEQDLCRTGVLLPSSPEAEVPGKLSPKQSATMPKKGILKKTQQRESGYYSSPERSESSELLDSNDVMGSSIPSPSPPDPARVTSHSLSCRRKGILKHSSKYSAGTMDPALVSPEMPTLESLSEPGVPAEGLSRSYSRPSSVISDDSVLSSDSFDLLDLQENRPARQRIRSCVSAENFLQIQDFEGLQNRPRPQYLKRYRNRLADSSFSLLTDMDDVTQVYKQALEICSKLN

[3] = target: T1, NUAK family SNF1-like kinase 1 (Homo sapiens); conditions: at 1 µM
[4] = target: T2, Serine/threonine-protein kinase BRSK1 (Homo sapiens) (UniProt Q8TDC3); conditions: at 0.1 µM
T2 sequence (whole entry): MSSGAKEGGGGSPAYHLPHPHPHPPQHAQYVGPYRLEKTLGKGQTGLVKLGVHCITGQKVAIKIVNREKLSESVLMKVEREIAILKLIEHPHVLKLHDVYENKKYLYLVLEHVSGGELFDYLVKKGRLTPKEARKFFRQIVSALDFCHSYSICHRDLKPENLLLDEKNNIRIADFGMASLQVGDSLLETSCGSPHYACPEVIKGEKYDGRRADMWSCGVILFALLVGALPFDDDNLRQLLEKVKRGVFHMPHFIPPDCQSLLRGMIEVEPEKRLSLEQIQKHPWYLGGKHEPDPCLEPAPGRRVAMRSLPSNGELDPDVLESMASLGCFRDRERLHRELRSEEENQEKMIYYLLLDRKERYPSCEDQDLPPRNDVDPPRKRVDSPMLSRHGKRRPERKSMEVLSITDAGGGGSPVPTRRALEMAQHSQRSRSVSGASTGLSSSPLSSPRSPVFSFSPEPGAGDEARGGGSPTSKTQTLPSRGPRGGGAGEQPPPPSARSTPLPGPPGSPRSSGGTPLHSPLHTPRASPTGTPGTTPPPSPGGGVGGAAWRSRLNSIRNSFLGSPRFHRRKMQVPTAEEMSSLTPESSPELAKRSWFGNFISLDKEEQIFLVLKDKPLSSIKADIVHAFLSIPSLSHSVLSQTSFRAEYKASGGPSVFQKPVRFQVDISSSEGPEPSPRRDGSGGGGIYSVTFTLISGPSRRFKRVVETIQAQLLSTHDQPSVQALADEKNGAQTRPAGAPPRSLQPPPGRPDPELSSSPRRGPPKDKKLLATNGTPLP

[5] = target: T2, Serine/threonine-protein kinase BRSK1 (Homo sapiens); conditions: at 1 µM
[6] = target: T3, Serine/threonine-protein kinase BRSK2 (Homo sapiens) (UniProt Q8IWQ3); conditions: at 0.1 µM
T3 sequence (whole entry): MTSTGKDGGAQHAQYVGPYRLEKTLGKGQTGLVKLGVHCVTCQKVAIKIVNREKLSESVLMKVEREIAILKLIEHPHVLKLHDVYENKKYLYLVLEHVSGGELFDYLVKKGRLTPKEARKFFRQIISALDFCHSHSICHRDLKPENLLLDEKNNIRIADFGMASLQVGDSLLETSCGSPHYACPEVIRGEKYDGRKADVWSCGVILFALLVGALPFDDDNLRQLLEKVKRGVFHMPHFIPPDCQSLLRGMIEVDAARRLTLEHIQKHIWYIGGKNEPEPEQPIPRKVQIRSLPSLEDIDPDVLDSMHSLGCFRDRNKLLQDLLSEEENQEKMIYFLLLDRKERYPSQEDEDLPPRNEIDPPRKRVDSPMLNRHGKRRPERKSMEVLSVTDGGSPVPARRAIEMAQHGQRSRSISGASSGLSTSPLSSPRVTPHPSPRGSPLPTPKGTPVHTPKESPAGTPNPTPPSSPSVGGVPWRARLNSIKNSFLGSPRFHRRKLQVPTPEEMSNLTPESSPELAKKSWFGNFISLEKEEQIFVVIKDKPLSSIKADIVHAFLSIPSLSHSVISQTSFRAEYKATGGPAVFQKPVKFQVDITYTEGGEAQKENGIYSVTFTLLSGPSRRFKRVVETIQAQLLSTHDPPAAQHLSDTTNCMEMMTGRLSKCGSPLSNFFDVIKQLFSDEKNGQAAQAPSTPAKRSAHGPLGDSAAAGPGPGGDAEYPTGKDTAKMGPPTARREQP

[7] = target: T3, Serine/threonine-protein kinase BRSK2 (Homo sapiens); conditions: at 1 µM
[8] = target: Calcium/calmodulin-dependent protein kinase type 1D (Homo sapiens) (UniProt Q8IU85); conditions: at 0.1 µM
Chain of Calcium/calmodulin-dependent protein kinase type 1D (Homo sapiens) (Q8IU85 whole entry, looked up): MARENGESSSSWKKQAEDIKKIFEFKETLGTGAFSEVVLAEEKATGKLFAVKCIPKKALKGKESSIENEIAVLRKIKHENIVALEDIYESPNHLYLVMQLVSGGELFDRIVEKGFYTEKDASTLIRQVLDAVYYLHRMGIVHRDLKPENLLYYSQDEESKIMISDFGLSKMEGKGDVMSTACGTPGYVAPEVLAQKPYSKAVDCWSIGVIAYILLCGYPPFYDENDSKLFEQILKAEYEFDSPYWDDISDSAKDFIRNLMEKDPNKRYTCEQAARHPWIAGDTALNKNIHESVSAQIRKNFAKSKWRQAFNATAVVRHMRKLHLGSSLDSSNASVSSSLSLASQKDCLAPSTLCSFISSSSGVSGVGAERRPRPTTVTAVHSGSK

[9] = target: Calcium/calmodulin-dependent protein kinase type 1D (Homo sapiens) (UniProt Q8IU85); conditions: at 1 µM
[10] = target: Calcium/calmodulin-dependent protein kinase type II subunit alpha (Homo sapiens) (UniProt Q9UQM7); conditions: at 0.1 µM;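 note: reported values are averages (mean inhibition of CAMK2A)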
Chain of Calcium/calmodulin-dependent protein kinase type II subunit alpha (Homo sapiens) (Q9UQM7 whole entry): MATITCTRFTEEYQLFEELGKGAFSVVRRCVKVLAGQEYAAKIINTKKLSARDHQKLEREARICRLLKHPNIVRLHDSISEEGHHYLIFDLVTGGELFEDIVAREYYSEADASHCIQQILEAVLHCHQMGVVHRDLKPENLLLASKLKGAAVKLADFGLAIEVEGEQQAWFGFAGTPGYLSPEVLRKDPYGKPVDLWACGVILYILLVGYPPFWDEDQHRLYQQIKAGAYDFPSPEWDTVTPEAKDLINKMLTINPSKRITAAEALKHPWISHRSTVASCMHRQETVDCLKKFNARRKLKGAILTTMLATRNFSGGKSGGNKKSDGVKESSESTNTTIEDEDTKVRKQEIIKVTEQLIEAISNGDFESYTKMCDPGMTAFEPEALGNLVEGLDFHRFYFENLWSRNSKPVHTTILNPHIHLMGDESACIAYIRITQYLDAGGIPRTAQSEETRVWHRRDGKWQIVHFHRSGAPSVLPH

Chain of 5'-AMP-activated protein kinase catalytic subunit alpha-2 (Homo sapiens) (P54646 whole entry, looked up): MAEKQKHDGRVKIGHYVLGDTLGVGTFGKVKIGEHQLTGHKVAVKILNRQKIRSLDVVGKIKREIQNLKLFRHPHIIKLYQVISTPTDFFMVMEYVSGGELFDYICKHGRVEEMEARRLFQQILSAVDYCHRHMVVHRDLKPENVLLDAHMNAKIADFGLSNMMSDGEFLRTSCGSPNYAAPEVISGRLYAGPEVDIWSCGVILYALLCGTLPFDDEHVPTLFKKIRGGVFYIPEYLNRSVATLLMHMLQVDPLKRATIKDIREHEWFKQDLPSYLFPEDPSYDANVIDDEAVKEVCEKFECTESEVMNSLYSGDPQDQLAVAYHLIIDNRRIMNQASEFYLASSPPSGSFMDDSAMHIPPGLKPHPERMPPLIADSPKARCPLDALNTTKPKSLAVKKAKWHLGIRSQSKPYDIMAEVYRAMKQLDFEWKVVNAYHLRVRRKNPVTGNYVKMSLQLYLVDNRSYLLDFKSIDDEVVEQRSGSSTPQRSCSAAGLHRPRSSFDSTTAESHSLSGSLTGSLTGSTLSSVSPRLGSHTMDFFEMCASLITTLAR

| Compound | inhibition [1] [%] | inhibition [2] [%] | inhibition [3] [%] | inhibition [4] [%] | inhibition [5] [%] | inhibition [6] [%] | inhibition [7] [%] | inhibition [8] [%] | inhibition [9] [%] | inhibition [10] [%] |
| --- | --- | --- | --- | --- | --- | --- | --- | --- | --- | --- |
| Nc1ncnc2occ(-c3ccc(NC(=O)Nc4cc(C(F)(F)F)cc(C(F)(F)F)c4)cc3)c12 | 4.79 | 1.19 | 2.22 | 1.78 | 3.44 | 1.11 | 0.11 | 1.67 | 4.38 | 3.17 |
| CCn1c(-c2nonc2N)nc2ccncc21 | 4.28 | 1.84 | 4.31 | 1.52 | 2.23 | 1.34 | 0.91 | 1.15 | 1.59 | 3.93 |
| CCc1cccc(NC(=O)Nc2ccc(Oc3ccc4nc(NC(=O)OC)[nH]c4c3)cc2)c1 | -0.72 | 1.37 | 4.18 | 0.6 | 0.32 | 3.12 | 5.96 | 0.1 | 1.18 | 4.24 |
| CN1CCC(C(=O)Nc2n[nH]c3nnc(-c4ccccc4)cc23)CC1 | 5.01 | 1.18 | 3.89 | 1.14 | 4.22 | 2.62 | 6.52 | 0.42 | 1.89 | 3.75 |
| CS(=O)(=O)Nc1ccc(N/C=C2\C(=O)Nc3ccccc32)cc1 | 4.21 | 12.6 | 43.9 | 2.83 | 16.5 | 4.09 | 30.6 | -1.16 | 0.24 | -3.83 |
| Cc1ccc(NC(=O)c2ccnc(N3CCCC3)c2)cc1-c1ccc(C(=O)NCC2CC2)cc1 | 8.93 | 5.1 |  | 3.85 | 3.6 | 2.81 | 4.83 | 0.91 | 2.39 | 4.45 |
| O=C1NC(=O)C(c2cccc(Cl)c2)=C1Nc1ccc(O)c(Cl)c1 | 11 | 8.01 | 48.3 | 2.57 | 12.9 | 2.05 | 19 | 1.1 | 5.88 | 3.72 |
| CNC(=O)c1cncc(/C=C/c2c(Cl)cccc2Cl)c1 | 1.77 |  | 7.27 | 4.16 | 7.3 | 1.54 | 9.33 | -0.35 | 2.1 | 3 |
| CCn1c(-c2nonc2N)nc2c(C#CC(C)(C)O)nc(OC[C@@H](N)c3ccccc3)cc21 | 21.1 | 28 | 94.5 | 0.41 | 4.9 | 0.42 | 5 | 0.26 | 2.9 | -2.45 |
| NC(=O)c1cccc(Nc2nccc(Nc3cccc4[nH]ncc34)n2)c1 | 11 | 40.5 | 80.7 | 3.32 | 22 | 2.15 | 19.3 | 0.34 | 4.12 | -4.01 |
| O=C1NC(=O)C(N2CCc3ccccc32)=C1c1ccc(Cl)cc1 | 5.78 | 4.44 | 7.39 | 3.67 | 5.07 | 2.92 | 3.2 | 0.76 | 1.55 | 4.4 |
| Cc1cccc(-c2n[nH]cc2-c2ccc3ncccc3n2)n1 | 1.54 | 0.78 | 4.74 | 0.22 | 1.97 | 2.17 | 2.14 | 0.56 | 1.08 | -1.03 |
| COc1cc2ncn(-c3cc(OCc4ccccc4C(F)(F)F)c(C(N)=O)s3)c2cc1OC | 6.24 | 21.7 | 65.5 | 6.7 | 41.1 | 14.8 | 52.4 | -0.86 | -1.9 | 2.39 |
| COc1cc2ncn(-c3cc(OCc4ccccc4Cl)c(C(N)=O)s3)c2cc1OC | 3.59 | 14.3 | 58.6 | 7.81 | 40.6 | 12.4 | 48.6 | 0.78 | 3.64 | -2.74 |
| COC(=O)Nc1nc2cc(Oc3ccc(NC(=O)Nc4cccc(C(=O)O)c4)cc3)ccc2[nH]1 | 2.8 | 6.73 | 8 | -1.07 | 2.91 | 2.19 | 9.32 | 0.59 | -1.87 | 1.77 |
| COc1ccccc1Nc1ncc(-c2ccccc2)o1 | 4.09 | -0.18 | -4.21 | -0.58 | 3.87 | 2.96 | 4.49 | -0.11 | -0.14 | 3.16 |
| Cc1cc(O)cc(C)c1/C=C/c1cncc(-c2nn[nH]n2)c1 | 4.51 | 3.07 | 5.08 | 3.46 | 19.2 | 2.49 | 13.2 | 0.18 | -0.55 | 6.31 |
